# ChEMBL document CHEMBL1961873, “Compounds: GSK PKIS; Assays: Nanosyn kinase panel” (2012)
# Target: Ribosomal protein S6 kinase alpha-3 (Homo sapiens) (UniProt P51812)
# Conditions: at 0.1 µM
# Ribosomal protein S6 kinase alpha-3 (Homo sapiens), sequence (P51812 whole entry): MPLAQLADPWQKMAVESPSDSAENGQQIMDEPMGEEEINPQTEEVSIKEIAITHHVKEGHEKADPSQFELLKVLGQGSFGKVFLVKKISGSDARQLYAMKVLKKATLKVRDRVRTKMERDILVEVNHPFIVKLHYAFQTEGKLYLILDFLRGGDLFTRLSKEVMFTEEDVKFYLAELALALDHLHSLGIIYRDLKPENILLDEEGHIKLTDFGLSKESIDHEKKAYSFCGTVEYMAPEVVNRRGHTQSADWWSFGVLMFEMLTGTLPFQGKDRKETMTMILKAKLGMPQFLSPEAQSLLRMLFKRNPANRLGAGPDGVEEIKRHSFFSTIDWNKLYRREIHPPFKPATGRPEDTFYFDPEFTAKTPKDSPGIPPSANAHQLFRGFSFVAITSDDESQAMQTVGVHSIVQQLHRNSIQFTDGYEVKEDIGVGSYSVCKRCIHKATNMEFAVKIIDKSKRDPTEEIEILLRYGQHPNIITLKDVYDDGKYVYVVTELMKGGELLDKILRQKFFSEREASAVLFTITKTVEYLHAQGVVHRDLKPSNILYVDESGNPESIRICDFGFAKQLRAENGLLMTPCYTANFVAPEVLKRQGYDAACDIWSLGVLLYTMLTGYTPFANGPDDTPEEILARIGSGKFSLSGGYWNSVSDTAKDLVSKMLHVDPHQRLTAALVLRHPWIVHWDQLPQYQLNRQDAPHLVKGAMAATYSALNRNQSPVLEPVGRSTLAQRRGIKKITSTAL
row,SMILES,inhibition
1,COc1cc(/C=N/Nc2ncnc3[nH]ncc23)ccc1O,2.74%
2,CS(=O)(=O)CCNCc1coc(-c2ccc3ncnc(Nc4ccc(OCc5ccccc5)cc4)c3c2)c1,2.71%
3,Cc1cccc2c1NC(=O)/C2=N\Nc1ccc(S(N)(=O)=O)cc1,0.33%
4,c1ccc(-c2nc3n(c2-c2ccc4c(c2)OCO4)CCC3)nc1,4.41%
5,COc1cc(Nc2nccc(Nc3ccc4c(C)n[nH]c4c3)n2)cc(OC)c1OC,1.04%
6,COc1ccc(-c2cc3c(N)ncnc3o2)cc1,1.43%
7,COc1ccc(-c2nn3ncccc3c2-c2ccnc(Nc3ccc4c(c3)OCCO4)n2)cc1,0.04%
8,CCn1c(-c2nonc2N)nc2c(C#CC(C)(C)O)nc(OC[C@H](N)c3ccccc3)cc21,1.74%
9,Clc1ccc(-c2nn3ncccc3c2-c2ccnc(Nc3ccccc3)n2)cc1,0.47%
10,CN1CCC(n2cnc(-c3ccc(F)cc3)c2-c2ccnc(Nc3ccccc3)n2)CC1,1.15%
11,CNC(=O)c1cc(-c2ccc(F)cc2)cc(-c2ccc(S(=O)(=O)N3CCCC3)cc2)c1N,1.31%
12,COc1cc2c(cc1Nc1nc(Nc3ccsc3C(N)=O)c3cc[nH]c3n1)N(C(=O)CN(C)C)CCC2(C)C,17.2%
13,CCN(CC)S(=O)(=O)c1ccc(OC)c(Nc2ncc(-c3ccccc3)o2)c1,0.74%
14,CCn1c(-c2nonc2N)nc2ccccc21,7.22%
15,NC(=O)c1sc(-n2cnc3ccc(C(F)(F)F)cc32)cc1OCc1ccccc1Br,0.56%
16,CNC(=O)c1cncc(/C=C/c2ccccc2Cl)c1,1.15%
17,COc1ccc(-c2oc3ncnc(N)c3c2-c2ccc(NC(=O)Nc3cc(C(F)(F)F)ccc3F)cc2)cc1,4.28%

row,SMILES,inhibition
1,COC(=O)Nc1nc2ccc(S(=O)(=O)c3ccc(NC(=O)Nc4cc(C(F)(F)F)ccc4F)cc3)cc2[nH]1,0.77%
2,Cc1cccc(Nc2ncc(-c3ccccc3)o2)c1,0.91%
3,NS(=O)(=O)c1ccc(Nc2ncc(-c3ccccc3)o2)cc1,1.17%
4,COc1cc(N2CCN(C(C)C)CC2)ccc1Nc1nc(Nc2ccc(F)cc2C(N)=O)c2cc[nH]c2n1,15%
5,COc1ccc2[nH]c3c4[nH]c5ccc(OC)cc5c4c4c(c3c2c1)C(=O)NC4=O,44.9%
6,CCn1c(-c2nonc2N)nc2c(C#CC(C)(C)O)ncc(OC3CCNCC3)c21,3.02%
7,CNC(=O)c1cccc(C#Cc2cncnc2Nc2ccc(OCc3cccc(F)c3)c(Cl)c2)c1,-0.84%
8,CCCN(CCS(C)(=O)=O)Cc1ccc(-c2ccc3ncnc(Nc4ccc(OCc5cccc(F)c5)c(Cl)c4)c3c2)o1,0.4%
9,N#Cc1c(NC(=O)CN2CCOCC2)sc2c1CCCC2,1.56%
10,N#Cc1c(NC(=O)c2ccc(F)cc2)sc2c1CCCC2,0.9%
11,COc1ccc(CNC(=O)c2ccc(-c3cc(-c4nnc(C)o4)ccc3C)cc2)cc1,2.12%
12,CN1CCC(n2cnc(-c3ccc(F)cc3)c2-c2ccnc(N)n2)CC1,-0.12%
13,O=C(Nc1n[nH]c2cc(-c3ccc(F)cc3)ccc12)C1CC1,4.78%
14,CC1=C(C(=O)Nc2cc(Cl)c3[nH]ncc3c2)C(c2ccc(C(F)(F)F)cc2)CC(=O)N1 (stereo unspecified),22.3%
15,CCN1CCC(CC(=O)Nc2n[nH]c3nnc(-c4cccc(F)c4F)cc23)CC1,3.2%
16,CC(C)COC(=O)c1ccc2c(c1)/C(=C/Nc1ccc(S(N)(=O)=O)cc1)C(=O)N2,7.27%

# Target: Ribosomal protein S6 kinase alpha-3 (Homo sapiens) (UniProt P51812)
# Conditions: at 1 µM
row,SMILES,inhibition
1,COc1cc(/C=N/Nc2ncnc3[nH]ncc23)ccc1O,11.7%
2,CS(=O)(=O)CCNCc1coc(-c2ccc3ncnc(Nc4ccc(OCc5ccccc5)cc4)c3c2)c1,3.03%
3,Cc1cccc2c1NC(=O)/C2=N\Nc1ccc(S(N)(=O)=O)cc1,1.26%
4,c1ccc(-c2nc3n(c2-c2ccc4c(c2)OCO4)CCC3)nc1,5.78%
5,COc1cc(Nc2nccc(Nc3ccc4c(C)n[nH]c4c3)n2)cc(OC)c1OC,0.03%
6,COc1ccc(-c2cc3c(N)ncnc3o2)cc1,2.31%
7,COc1ccc(-c2nn3ncccc3c2-c2ccnc(Nc3ccc4c(c3)OCCO4)n2)cc1,0.87%
8,CCn1c(-c2nonc2N)nc2c(C#CC(C)(C)O)nc(OC[C@H](N)c3ccccc3)cc21,14.5%
9,Clc1ccc(-c2nn3ncccc3c2-c2ccnc(Nc3ccccc3)n2)cc1,1.89%
10,CN1CCC(n2cnc(-c3ccc(F)cc3)c2-c2ccnc(Nc3ccccc3)n2)CC1,3.9%
11,CNC(=O)c1cc(-c2ccc(F)cc2)cc(-c2ccc(S(=O)(=O)N3CCCC3)cc2)c1N,1.69%
12,COc1cc2c(cc1Nc1nc(Nc3ccsc3C(N)=O)c3cc[nH]c3n1)N(C(=O)CN(C)C)CCC2(C)C,50.7%
13,CCN(CC)S(=O)(=O)c1ccc(OC)c(Nc2ncc(-c3ccccc3)o2)c1,-0.03%
14,CCn1c(-c2nonc2N)nc2ccccc21,36.2%
15,NC(=O)c1sc(-n2cnc3ccc(C(F)(F)F)cc32)cc1OCc1ccccc1Br,2.48%
16,CNC(=O)c1cncc(/C=C/c2ccccc2Cl)c1,1.38%
17,COc1ccc(-c2oc3ncnc(N)c3c2-c2ccc(NC(=O)Nc3cc(C(F)(F)F)ccc3F)cc2)cc1,34.4%

row,SMILES,inhibition
1,COC(=O)Nc1nc2ccc(S(=O)(=O)c3ccc(NC(=O)Nc4cc(C(F)(F)F)ccc4F)cc3)cc2[nH]1,0.41%
2,Cc1cccc(Nc2ncc(-c3ccccc3)o2)c1,3.43%
3,NS(=O)(=O)c1ccc(Nc2ncc(-c3ccccc3)o2)cc1,4.01%
4,COc1cc(N2CCN(C(C)C)CC2)ccc1Nc1nc(Nc2ccc(F)cc2C(N)=O)c2cc[nH]c2n1,57%
5,COc1ccc2[nH]c3c4[nH]c5ccc(OC)cc5c4c4c(c3c2c1)C(=O)NC4=O,80.1%
6,CCn1c(-c2nonc2N)nc2c(C#CC(C)(C)O)ncc(OC3CCNCC3)c21,14.3%
7,CNC(=O)c1cccc(C#Cc2cncnc2Nc2ccc(OCc3cccc(F)c3)c(Cl)c2)c1,0.62%
8,CCCN(CCS(C)(=O)=O)Cc1ccc(-c2ccc3ncnc(Nc4ccc(OCc5cccc(F)c5)c(Cl)c4)c3c2)o1,0.24%
9,N#Cc1c(NC(=O)CN2CCOCC2)sc2c1CCCC2,0.9%
10,N#Cc1c(NC(=O)c2ccc(F)cc2)sc2c1CCCC2,2.51%
11,COc1ccc(CNC(=O)c2ccc(-c3cc(-c4nnc(C)o4)ccc3C)cc2)cc1,5.75%
12,CN1CCC(n2cnc(-c3ccc(F)cc3)c2-c2ccnc(N)n2)CC1,2.82%
13,O=C(Nc1n[nH]c2cc(-c3ccc(F)cc3)ccc12)C1CC1,9.26%
14,CC1=C(C(=O)Nc2cc(Cl)c3[nH]ncc3c2)C(c2ccc(C(F)(F)F)cc2)CC(=O)N1 (stereo unspecified),65.5%
15,CCN1CCC(CC(=O)Nc2n[nH]c3nnc(-c4cccc(F)c4F)cc23)CC1,3.53%
16,CC(C)COC(=O)c1ccc2c(c1)/C(=C/Nc1ccc(S(N)(=O)=O)cc1)C(=O)N2,36%
